Structures are written as SMILES. Records with an inconclusive call do not appear. Entries that show only a call come without a potency. The source made the active and inactive calls. Calls come from the whole dose curve.

The assay deals with Nucleoprotein (Lymphocytic choriomeningitis virus (strain Armstrong)) (UniProt P09992). Put plainly: qHTS for Inhibitors of the Functional Ribonucleoprotein Complex (vRNP) of Lymphocytic Choriomeningitis Arenaviruses (LCMV): LCMV Primary Screen - GLuc reporter signal (AID 1347086). Note: nearly all actives have a fitted effect of over 70% in size. As to conditions: LCMV minigenome vRNP cell assay, Gaussia luciferase reporter; series mostly up to 57.5 µM.
Sequence of Nucleoprotein (Lymphocytic choriomeningitis virus (strain Armstrong)) (P09992 whole entry, looked up): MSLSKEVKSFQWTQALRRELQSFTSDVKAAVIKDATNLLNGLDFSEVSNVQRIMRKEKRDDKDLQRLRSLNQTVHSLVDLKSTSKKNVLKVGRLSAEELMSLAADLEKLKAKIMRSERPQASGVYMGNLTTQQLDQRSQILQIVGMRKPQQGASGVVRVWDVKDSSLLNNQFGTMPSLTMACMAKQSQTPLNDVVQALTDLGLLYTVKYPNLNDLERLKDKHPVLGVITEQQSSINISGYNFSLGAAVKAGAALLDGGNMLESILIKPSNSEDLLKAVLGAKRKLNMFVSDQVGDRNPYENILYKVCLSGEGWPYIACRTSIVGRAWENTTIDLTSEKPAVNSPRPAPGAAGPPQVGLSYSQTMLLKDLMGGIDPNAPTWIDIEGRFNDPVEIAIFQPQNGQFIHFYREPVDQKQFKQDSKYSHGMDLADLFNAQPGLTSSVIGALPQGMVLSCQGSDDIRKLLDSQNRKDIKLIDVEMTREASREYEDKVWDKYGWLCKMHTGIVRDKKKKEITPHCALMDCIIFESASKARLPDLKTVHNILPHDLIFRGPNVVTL
Take `NC(=O)C(=O)N/N=C/c1ccc([N+](=O)[O-])o1`: the Potency entry is “inactive”. In the case of `CCCCc1cc2ccccc2c(OCCN(C)C)n1`, the Potency entry was “inactive”. On to `C/C=C/c1ccc(OC)cc1`, for which the Potency result was “inactive”. As to `CC(=O)O[C@]1(C(C)=O)CC[C@H]2[C@@H]3C=C(Cl)C4=CC(=O)CC[C@]4(C)[C@H]3CC[C@@]21C`, the Potency entry was “inactive”. Turning to `COc1ccc(CCC(C)=O)cc1`, the Potency result is “inactive”. For `NC(CSCC(=O)O)C(=O)O` (centres undefined), the Potency entry was “inactive”. Regarding `CCn1cc(C(=O)O)c(=O)c2cc(F)c(N3CCN(C)CC3)cc21`, the Potency result was “inactive”.

For the compound `Clc1ccc(Nc2nnc(Cc3ccncc3)c3ccccc23)cc1`, the Potency entry was “inactive”.

Take `O=C(O)c1ccc(OCCCOc2ccc(C(=O)O)cc2)cc1`: the Potency entry is “inactive”. For the compound `O=C(/C=C/c1ccc(O)c(O)c1)O[C@@H]1C[C@@](OC(=O)/C=C/c2ccc(O)c(O)c2)(C(=O)O)C[C@@H](O)[C@@H]1O`, the Potency entry was “inactive”. Then `CCOC(=O)C1=C[C@]2(CC)CCCN3CCc4c(n1c1ccccc41)[C@@H]32`, with “inactive”; and `CCC(CC)(CC(=O)Nc1cccc(/C=C/c2nc(C3CCC3)cs2)c1)C(=O)O`, with “inactive”; and `C[C@@H]1CN(CCCn2c3ccccc3c3ccccc32)C[C@H](C)N1`, with “inactive”. Then `C[C@@H]1C[C@H]2[C@@H]3CCC4=CC(=O)C=C[C@]4(C)[C@@]3(F)[C@@H](O)C[C@]2(C)[C@H]1C(=O)CO`, with “inactive”. In the case of `N[C@@H](Cc1c[nH]c2ccc(O)cc12)C(=O)O`, the Potency result was “inactive”. Regarding `Cc1cc(C)c(/C=C2\C(=O)Nc3ccccc32)[nH]1`, the Potency entry was “inactive”. As to `Cc1cc(O)c(C(C)C)cc1Cl`, the Potency entry was “inactive”. `CCN(CC)CCOC(=O)C(c1ccccc1)C1CCCCC1` (centres undefined): the Potency result was “inactive”. For `Fc1ccc(C(c2ccc(F)cc2)N2CCNCC2)cc1`, the Potency entry was “inactive”. In the case of `Cc1ccc(C(=O)Nc2ccc(S(=O)(=O)O)c3cc(S(=O)(=O)O)cc(S(=O)(=O)O)c23)cc1NC(=O)c1cccc(NC(=O)Nc2cccc(C(=O)Nc3cc(C(=O)Nc4ccc(S(=O)(=O)O)c5cc(S(=O)(=O)O)cc(S(=O)(=O)O)c45)ccc3C)c2)c1` it was “inactive”.

With `CC(=O)O[C@H]1CC[C@@]2(C)C(=CC[C@@H]3[C@@H]2CC[C@]2(C)C(C(C)=O)=CC[C@@H]32)C1`, the Potency result was “inactive”. As to `O=C(O)CCNC(=O)c1ccccc1`, the Potency result was “inactive”. Take `N[C@H](C(=O)O)c1ccc(O)cc1`: the Potency result was “inactive”. With `Cc1c(Cn2ccnc2)c2ccccc2n1CCC(=O)O`, the Potency result was “inactive”. Take `CC(C)Cn1cnc2c1c(=O)n(C)c(=O)n2C`: the Potency entry was “inactive”.

For the compound `CCCCNc1ccc(C(=O)OCCN(CC)CC)cc1`, the Potency entry was “inactive”. For the compound `CC(C)(Oc1ccc(CCNC(=O)c2ccc(Cl)cc2)cc1)C(=O)O`, the Potency entry was “inactive”. On to `CCOC(=O)[C@H](CCc1ccccc1)N[C@@H](C)C(=O)N(CC(=O)O)C1Cc2ccccc2C1`, for which the Potency result was “inactive”. As for `O=C(O)CCc1nc(-c2ccccc2)c(-c2ccccc2)o1`, the Potency entry is “inactive”. As to `Cc1ccc(S(=O)(=O)NC(=O)NC2CCCC2)cc1`, the Potency entry was “inactive”. Take `C[C@H](CCC(=O)O)[C@H]1CC[C@H]2[C@@H]3C(=O)C[C@@H]4CC(=O)CC[C@]4(C)[C@H]3CC(=O)[C@]12C`: the Potency entry is “inactive”.

On to `CCC(=O)Oc1ccc2c(c1)CC[C@@H]1[C@@H]2CC[C@@]2(C)[C@H]1C[C@@H](OC(=O)CC)[C@@H]2OC(=O)CC`, for which the Potency result is “inactive”.

Take `COCC(=O)O[C@]1(CCN(C)CCCc2nc3ccccc3[nH]2)CCc2cc(F)ccc2[C@@H]1C(C)C`: the Potency entry was “inactive”.

In the case of `C[C@H]1C[C@H]2[C@@H]3CCC4=CC(=O)C=C[C@]4(C)[C@@]3(Cl)[C@@H](O)C[C@]2(C)[C@@]1(O)C(=O)CO`, the Potency result is “inactive”. With `Cc1cccc(OCC(O)CNC(C)(C)C)c1C` (centres undefined), the Potency result was “inactive”. On to `CC(=O)Nc1ccn(C2COC(COC(=O)c3ccccc3)O2)c(=O)n1` (centres undefined), for which the Potency entry is “inactive”.

`CC(=O)Oc1ccc(C(c2ccc(OC(C)=O)cc2)c2ccccn2)cc1`: the Potency result was “inactive”. As for `CC(C)(C)C(=O)NCCCC(=O)O`, the Potency result was “inactive”.

`CNC(=O)c1c(I)c(NC(=O)CCCCC(=O)Nc2c(I)c(C(=O)O)c(I)c(C(=O)NC)c2I)c(I)c(C(=O)O)c1I`: the Potency result was “inactive”.

Values taken from PubChem BioAssay (NCATS).
